The text below walks through data of PubChem BioAssay (NCI).

Compounds without any hit were thinned out: in the full panel of roughly 83,000, 20% have a hit.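 The endpoint reported here, percent growth, reads 100 for growth as untreated, 0 for no net growth and -100 for all cells dead.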 A number with no mark means an inactive call. Activity calls are given as the source filed them. The calls were made as follows: active = growth percent below 10; inactive = the rest.

For the first experiment, the system named is SF-539 CNS. In words: NCI-60 one-dose screen, 48 h (100 = growth as untreated, 0 = no growth, -100 = all killed). Conditions: 10 µM unless noted.
Take `COc1cc(/C=C/c2cc(O)c(C(C)=O)c(O)c2)cc2c1O[C@]1(C)CC[C@@H](O)C(C)(C)[C@H]1C2`: the growth is 9.14% (active).
In the case of `O=C(CCN1CCCC1)Nc1ccc2c(NCCCc3ccccc3)c3ccccc3nc2c1`, the growth was 13.7%.
`CCSCC1CC(O)(c2ccccc2)CC(c2ccc(F)cc2)O1` (stereo not given): the growth is 36.5%.
Turning to `N/C(=N\C(N)=N\c1nc2ccccc2s1)c1cnccn1`, the growth is 16%.
Take `C#CCNC(=O)[C@]1(C)CC[C@]2(C)CC[C@@H]3C(=CC[C@H]4[C@@]3(C)CC[C@H]3C(C)(C)C(=O)CC[C@]43C)[C@@H]2C1`: the growth was 102%.
Regarding `CCc1ccc(CNc2ccc(N3CCOCC3)c(C(=O)O)c2)cc1`, the growth was 100%.
`COc1ccc(/C=N/NC(=O)c2cnn3c2NC(c2ccccc2)C3)cc1OC` (stereo not given): the growth is 63.4%.
`N#CC1=C(/N=C/c2ccccc2)Oc2c(ccc3ccccc23)C1c1ccc([N+](=O)[O-])cc1` (stereo not given): the growth was 95.1%.
With `O=C(Cc1ccccc1)NNc1nc(Cl)nc(N2CCN(C(c3ccccc3)c3ccccc3)CC2)n1`, the growth was 102%.
For the compound `COC(=O)C1=C(C(=O)ON)[C@@H]2C=C[C@@]1([C@@H](Cc1ccccc1)Nc1ccccc1)O2`, the growth was 93.8%.
Consider `CCCOC(=O)N[C@H]1CCc2c(Cl)c(OC)c(OC)c(OC)c2-c2ccc(SC)c(=O)cc21`, for which the growth is 3.18% (active).
For the compound `CCN(CC)CCCC(C)Nc1cc(O)cc2cccnc12` (stereo not given), the growth was 103%.
As for `O=C1c2ccc3c4c(ccc(c24)C(=O)N1CCCNCc1ccccc1F)C(=O)N(CCCNCc1ccccc1F)C3=O`, the growth is -65.5% (active).
Same read-out and setting: for `CC1=CCC(OC(=O)C(C)(O)CCC(O)(C(=O)OC2(C)C=CC(O)(C(C)C)CC2)C(C)C)(C(C)C)CC1` (stereo not given) the value was 103%; for `CCCCCCNC(=O)Nc1ccc2cc3ccc(NC(=O)NCCCCCC)cc3nc2c1`, -77.1% (active); for `C[C@H]1[C@H](C)CC[C@]2(C(=O)NCC#CCN3CCN(C)CC3)CC[C@]3(C)C(=CC[C@@H]4[C@@]5(C)Cc6c([nH]c7ccccc67)C(C)(C)[C@@H]5CC[C@]43C)[C@H]12`, 84.8%.
Take `O=C(/C=C(/C=C/c1coc2ccccc12)OB(F)F)/C=C/c1coc2ccccc12`: the growth is 110%.

The next experiment concerns UACC-257 melanoma. The experiment is described as above. Conditions: 10 µM unless noted.
`Cc1cccc(NC(=O)Nc2ccc(-c3ccc4c(c3)NC(=O)/C4=C\c3ccc[nH]3)cc2)c1`: the growth was 102%.
On the same count and under the same terms, the result for `Cc1cc2nc3c4cc(C=O)ccc4n(CCN(C)C)c3nc2cc1C` reads 11.4%; that for `c1ccc2c(-c3nccs3)c[nH]c2c1`, 111%; that for `COc1cc(NC(C)CCCNC(=O)CCC(=O)NCCCNCCCCCCCCCCNCCCNC(=O)CCC(=O)NCCCC(C)Nc2cc(OC)cc3cccnc23)c2ncccc2c1` (stereo not given), 47.1% [8 µM].
As to `O=C1c2ccc3c4c(ccc(c24)C(=O)N1CCCNCc1ccccc1)C(=O)N(CCCNCc1ccccc1)C3=O`, the growth is -95.2% (active).
In the case of `COc1ccc(CNCCN2C(=O)c3ccc4c5c(ccc(c35)C2=O)C(=O)N(CCNCc2ccc(OC)c(OC)c2OC)C4=O)c(OC)c1OC`, the growth is -85.1% (active).
As to `CCN(CC)c1ccc(C(=O)c2ccccc2)cc1`, the growth was 96.1%.
For `COc1cc2c(c(O)c1Cl)C(=O)c1c(O)cc(C[C@H](C)O)cc1[C@H]2[C@H]1c2cc(C[C@H](C)O)cc(O)c2C(=O)c2c1cc(OC)c(Cl)c2O`, the growth is -4.04% (active).
Still for that read-out and setting: the result for `Nc1c(C(=O)Nc2cccc3cnccc23)sc2nc3c(cc12)C(=O)CCC3` reads 95.6%; that for `O=C(CCN1CCCC1)Nc1ccc2c(Nc3ccc(F)cc3)c3ccccc3nc2c1`, -57.1% (active).
Turning to `COc1cc2c(cc1OC)C(=O)/C(=C/c1cc(C)c(O)c(C)c1)S2`, the growth was 70.7%.
For `CCCCCN1C=C/C(=C\C(=O)N(C)c2ccc(Oc3ccccc3)cc2)c2ccccc21`, the growth is 74.2%.
Consider `C/C(=N\Nc1cc(C)nc2ccc(Br)cc12)c1ccc([N+](=O)[O-])cc1`, for which the growth was 107%.
In the case of `N/C(=N\C(N)=N\c1nc2ccccc2s1)c1ccnc(Br)c1`, the growth is 46.2%.
In the case of `COc1cc(/C=N/NC(=O)c2cnn3c2NC(c2ccccc2)C3)ccc1Oc1ccccc1` (stereo not given), the growth was 41.6%.
On the same count and under the same terms, for `COc1cc(-c2n/c(=C\c3c(O)[nH]c4ccc(Cl)cc34)cc3c2=Nc2ccccc2-3)ccc1F` the value was 58.1%.
The same measure, in the same setting: the result for `c1ccc2c(-c3c[nH]c4ccccc34)c3c(cc2c1)[nH]c1ccccc13` reads 77.6%; that for `C=C(C)[C@@H]1CC[C@]2(CN)CC[C@]3(C)[C@H](CC[C@@H]4[C@@]5(C)CCCNC(C)(C)[C@@H]5CC[C@]43C)[C@@H]12`, 46.3%; that for `CCOC(=O)/C(C#N)=C1/NNC(=Nc2cccnc2)S1`, 78.3%.
Still for that read-out and setting: the result for `O=C1c2ccc3c4c(ccc(c24)C(=O)N1CCCNCc1ccccc1Cl)C(=O)N(CCCNCc1ccccc1Cl)C3=O` reads -90.6% (active); that for `CCN(CC)c1ccc(/C=N/NC(=O)CSc2nc3ccccc3c(=O)n2Cc2ccc(S(N)(=O)=O)cc2)c(O)c1`, 13%; that for `COc1cc(/C=C/c2cc(O)c(C(C)=O)c(O)c2)cc2c1O[C@]1(C)CC[C@@H](O)C(C)(C)[C@H]1C2`, 76.4%.
For `O=C(CCN1CCCC1)Nc1ccc2c(NCCCc3ccccc3)c3ccccc3nc2c1`, the growth was 14.7%.
With `CCSCC1CC(O)(c2ccccc2)CC(c2ccc(F)cc2)O1` (stereo not given), the growth is 35.7%.
The same measure, in the same setting: the result for `N/C(=N\C(N)=N\c1nc2ccccc2s1)c1cnccn1` reads 35.5%.
`C#CCNC(=O)[C@]1(C)CC[C@]2(C)CC[C@@H]3C(=CC[C@H]4[C@@]3(C)CC[C@H]3C(C)(C)C(=O)CC[C@]43C)[C@@H]2C1`: the growth was 98.7%.
As for `CCc1ccc(CNc2ccc(N3CCOCC3)c(C(=O)O)c2)cc1`, the growth was 106%.
Take `COc1ccc(/C=N/NC(=O)c2cnn3c2NC(c2ccccc2)C3)cc1OC` (stereo not given): the growth was 77.9%.
For the compound `N#CC1=C(/N=C/c2ccccc2)Oc2c(ccc3ccccc23)C1c1ccc([N+](=O)[O-])cc1` (stereo not given), the growth is 97.1%.
Regarding `O=C(Cc1ccccc1)NNc1nc(Cl)nc(N2CCN(C(c3ccccc3)c3ccccc3)CC2)n1`, the growth is 90.6%.
On the same count and under the same terms, the result for `COC(=O)C1=C(C(=O)ON)[C@@H]2C=C[C@@]1([C@@H](Cc1ccccc1)Nc1ccccc1)O2` reads 94.8%; that for `CCCOC(=O)N[C@H]1CCc2c(Cl)c(OC)c(OC)c(OC)c2-c2ccc(SC)c(=O)cc21`, 72.4%.
Consider `CCN(CC)CCCC(C)Nc1cc(O)cc2cccnc12` (stereo not given), for which the growth is 93.8%.
For the compound `O=C1c2ccc3c4c(ccc(c24)C(=O)N1CCCNCc1ccccc1F)C(=O)N(CCCNCc1ccccc1F)C3=O`, the growth is -98.6% (active).
On to `CC1=CCC(OC(=O)C(C)(O)CCC(O)(C(=O)OC2(C)C=CC(O)(C(C)C)CC2)C(C)C)(C(C)C)CC1` (stereo not given), for which the growth is 106%.
As to `CCCCCCNC(=O)Nc1ccc2cc3ccc(NC(=O)NCCCCCC)cc3nc2c1`, the growth was 72.6%.
As for `C[C@H]1[C@H](C)CC[C@]2(C(=O)NCC#CCN3CCN(C)CC3)CC[C@]3(C)C(=CC[C@@H]4[C@@]5(C)Cc6c([nH]c7ccccc67)C(C)(C)[C@@H]5CC[C@]43C)[C@H]12`, the growth is 97%.
`O=C(/C=C(/C=C/c1coc2ccccc12)OB(F)F)/C=C/c1coc2ccccc12`: the growth is 92.3%.
